Results reported in PubChem BioAssay AID1159580 (chemical genetic matrix, 2015).
Hit rate of the full screen: of about 5,500 compounds, about 2,000 (36%) were called active. Inconclusive results (about 18%) are left out. No stated cut-off is given here; in the data, active means normalized growth mostly below about 0.91 (no sharp cut-off); inconclusive means no clear call, values can overlap the other calls; inactive means mostly above about 0.92. Some of the results follow.

Experiment: chemical genetic growth profiling, strain panel (AID 1159580);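 further: tested at 20 µM; growth read once vehicle control cultures reached saturation at 30 °C; 1 = growth at the plate median or of vehicle wells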
Conditions: growth OD
[1] = S. cerevisiae deletion strains, locus YDL101C, strain DUN1, stronger effect = lower value
[2] = S. cerevisiae deletion strains, locus YHR030C, strain SLT2, stronger effect = lower value
[3] = S. cerevisiae deletion strains, locus YAL013W, strain DEP1, stronger effect = lower value
[4] = S. cerevisiae deletion strains, locus YBR229C, strain ROT2, stronger effect = lower value
[5] = S. cerevisiae deletion strains, locus YDR150W, strain NUM1, stronger effect = lower value
[6] = S. cerevisiae deletion strains, locus YEL061C, strain CIN8, stronger effect = lower value
[7] = S. cerevisiae deletion strains, locus YGR078C, strain PAC10, stronger effect = lower value
[8] = S. cerevisiae deletion strains, locus YHR087W, strain rtc3, stronger effect = lower value
[9] = S. cerevisiae deletion strains, locus YJL187C, strain SWE1, stronger effect = lower value
[10] = S. cerevisiae deletion strains, locus YJR043C, strain POL32, stronger effect = lower value
[11] = S. cerevisiae deletion strains, locus YJR075W, strain HOC1, stronger effect = lower value
[12] = S. cerevisiae deletion strains, locus YLR039C, strain RIC1, stronger effect = lower value
[13] = S. cerevisiae deletion strains, locus YLR058C, strain SHM2 (second series), stronger effect = lower value
[14] = S. cerevisiae deletion strains, locus YLR085C, strain ARP6, stronger effect = lower value
[15] = S. cerevisiae deletion strains, locus YLR262C, strain YPT6, stronger effect = lower value
[16] = S. cerevisiae deletion strains, locus YML094W, strain GIM5, stronger effect = lower value
[17] = S. cerevisiae deletion strains, locus YMR219W, strain ESC1, stronger effect = lower value
[18] = S. cerevisiae deletion strains, locus YMR263W, strain SAP30, stronger effect = lower value
[19] = S. cerevisiae deletion strains, locus YNL153C, strain GIM3, stronger effect = lower value
[20] = S. cerevisiae deletion strains, locus YNL298W, strain CLA4 (second series), stronger effect = lower value
[21] = S. cerevisiae deletion strains, locus YNL322C, strain KRE1, stronger effect = lower value
[22] = S. cerevisiae deletion strains, locus YNR030W, strain Alg12, stronger effect = lower value
[23] = S. cerevisiae deletion strains, locus YOL006C, strain TOP1, stronger effect = lower value
[24] = S. cerevisiae deletion strains, locus YPL055C, strain LGE1, stronger effect = lower value
[25] = S. cerevisiae deletion strains, locus YPL241C, strain CIN2, stronger effect = lower value
[26] = S. cerevisiae deletion strains, locus YPR135W, strain CTF4, stronger effect = lower value
[27] = S. cerevisiae strains, strain wild type, stronger effect = lower value

Measured: normalized growth

FC(F)(F)c1c2c(nc3cc(-c4ccco4)nn13)CCC2
active: [2] 0.702 | S. cerevisiae deletion strains, locus YLR113W, strain HOG1, stronger effect = lower value 0.802
inactive: S. cerevisiae deletion strains, locus YAR019C, strain CDC15, stronger effect = lower value 0.965 | S. cerevisiae deletion strains, locus YBL105C, strain PKC1, stronger effect = lower value 0.973 | S. cerevisiae deletion strains, locus YBR135W, strain CKS1, stronger effect = lower value 0.964 | S. cerevisiae deletion strains, locus YBR136W, strain MEC1, stronger effect = lower value 0.971 | S. cerevisiae deletion strains, locus YBR160W, strain CDC28, stronger effect = lower value 0.975 | S. cerevisiae deletion strains, locus YDL017W, strain CDC7, stronger effect = lower value 0.971 | S. cerevisiae deletion strains, locus YDL028C, strain MPS1, stronger effect = lower value 0.971 | [1] 0.967 | S. cerevisiae deletion strains, locus YDL108W, strain KIN28, stronger effect = lower value 0.967 | S. cerevisiae deletion strains, locus YDL132W, strain cdc53, stronger effect = lower value 0.96 | S. cerevisiae deletion strains, locus YDL214C, strain PRR2, stronger effect = lower value 0.9 | S. cerevisiae deletion strains, locus YDR052C, strain DBF4, stronger effect = lower value 0.966 | S. cerevisiae deletion strains, locus YDR054C, strain cdc34, stronger effect = lower value 0.952 | S. cerevisiae deletion strains, locus YDR226W, strain ADK1, stronger effect = lower value 0.968 | S. cerevisiae deletion strains, locus YDR477W, strain SNF1, stronger effect = lower value 0.882 | S. cerevisiae deletion strains, locus YER123W, strain YCK3, stronger effect = lower value 0.858 | S. cerevisiae deletion strains, locus YER133W, strain GLC7, stronger effect = lower value 0.912 | S. cerevisiae deletion strains, locus YFL009W, strain cdc4, stronger effect = lower value 0.968 | S. cerevisiae deletion strains, locus YFL029C, strain CAK1, stronger effect = lower value 0.96 | S. cerevisiae deletion strains, locus YFR003C, strain YPI1, stronger effect = lower value 0.976 | S. cerevisiae deletion strains, locus YFR019W, strain FAB1, stronger effect = lower value 0.959 | S. cerevisiae deletion strains, locus YFR028C, strain CDC14, stronger effect = lower value 0.969 | S. cerevisiae deletion strains, locus YGR040W, strain KSS1, stronger effect = lower value 0.875 | S. cerevisiae deletion strains, locus YGR052W, strain FMP48, stronger effect = lower value 0.942 | S. cerevisiae deletion strains, locus YGR092W, strain DBF2, stronger effect = lower value 0.815 | S. cerevisiae deletion strains, locus YHR079C, strain IRE1, stronger effect = lower value 0.891 | S. cerevisiae deletion strains, locus YHR082C, strain KSP1, stronger effect = lower value 0.896 | S. cerevisiae deletion strains, locus YHR205W, strain SCH9, stronger effect = lower value 0.825 | S. cerevisiae deletion strains, locus YIL147C, strain SLN1, stronger effect = lower value 0.971 | S. cerevisiae deletion strains, locus YJL095W, strain BCK1, stronger effect = lower value 0.819 | S. cerevisiae deletion strains, locus YJL128C, strain PBS2, stronger effect = lower value 0.92 | S. cerevisiae deletion strains, locus YJL157C, strain FAR1, stronger effect = lower value 0.869 | S. cerevisiae deletion strains, locus YJR016C, strain ILV3, stronger effect = lower value 0.973 | S. cerevisiae deletion strains, locus YJR066W, strain TOR1 (second series), stronger effect = lower value 0.987 | S. cerevisiae deletion strains, locus YJR066W, strain TOR1, stronger effect = lower value 0.833 | S. cerevisiae deletion strains, locus YKL048C, strain ELM1, stronger effect = lower value 0.941 | S. cerevisiae deletion strains, locus YKL067W, strain YNK1, stronger effect = lower value 0.879 | S. cerevisiae deletion strains, locus YKL101W, strain HSL1, stronger effect = lower value 0.928 | S. cerevisiae deletion strains, locus YKL193C, strain SDS22, stronger effect = lower value 0.959 | S. cerevisiae deletion strains, locus YKL203C, strain TOR2, stronger effect = lower value 0.901 | S. cerevisiae deletion strains, locus YLR133W, strain CKI1, stronger effect = lower value 0.884 | S. cerevisiae deletion strains, locus YLR403W, strain SFP1, stronger effect = lower value 0.855 | S. cerevisiae deletion strains, locus YML070W, strain DAK1, stronger effect = lower value 0.906 | S. cerevisiae deletion strains, locus YMR001C, strain CDC5, stronger effect = lower value 0.966 | S. cerevisiae deletion strains, locus YMR205C, strain PFK2 (second series), stronger effect = lower value 0.891 | S. cerevisiae deletion strains, locus YMR277W, strain FCP1, stronger effect = lower value 0.963 | S. cerevisiae deletion strains, locus YNL006W, strain LST8, stronger effect = lower value 0.97 | S. cerevisiae deletion strains, locus YNL020C, strain ARK1, stronger effect = lower value 0.851 | S. cerevisiae deletion strains, locus YNL161W, strain CBK1, stronger effect = lower value 0.974 | S. cerevisiae deletion strains, locus YNL183C, strain NPR1, stronger effect = lower value 0.816 | S. cerevisiae deletion strains, locus YNL207W, strain RIO2, stronger effect = lower value 0.96 | S. cerevisiae deletion strains, locus YNL222W, strain SSU72, stronger effect = lower value 0.97 | S. cerevisiae deletion strains, locus YNL307C, strain MCK1 (second series), stronger effect = lower value 0.861 | S. cerevisiae deletion strains, locus YOL078W, strain AVO1, stronger effect = lower value 0.961 | S. cerevisiae deletion strains, locus YOL136C, strain PFK27, stronger effect = lower value 0.884 | S. cerevisiae deletion strains, locus YOR061W, strain CKA2, stronger effect = lower value 0.865 | S. cerevisiae deletion strains, locus YOR119C, strain RIO1, stronger effect = lower value 0.921 | S. cerevisiae deletion strains, locus YOR231W, strain MKK1, stronger effect = lower value 0.883 | S. cerevisiae deletion strains, locus YOR329C, strain SCD5, stronger effect = lower value 0.976 | S. cerevisiae deletion strains, locus YPL031C, strain PHO85, stronger effect = lower value 0.869 | S. cerevisiae deletion strains, locus YPL153C, strain RAD53, stronger effect = lower value 0.889 | S. cerevisiae deletion strains, locus YPL204W, strain HRR25, stronger effect = lower value 0.87 | S. cerevisiae deletion strains, locus YPL209C, strain IPL1, stronger effect = lower value 0.972 | S. cerevisiae deletion strains, locus YPL256C, strain CLN2, stronger effect = lower value 0.891 | S. cerevisiae deletion strains, locus YPR025C, strain CCL1, stronger effect = lower value 0.968 | S. cerevisiae deletion strains, locus YPR106W, strain ISR1, stronger effect = lower value 0.959 | S. cerevisiae deletion strains, locus YPR111W, strain DBF20, stronger effect = lower value 0.958 | S. cerevisiae deletion strains, strain NNK1, stronger effect = lower value 0.959 | S. cerevisiae deletion strains, strain TSCII, stronger effect = lower value 0.969

FC(F)(F)c1cc(-c2ccc(Cl)cc2)nc2cc(C3CC3)nn12
inactive: [3] 1.03 | [4] 1.01 | [1] 1.03 | [5] 0.99 | [6] 1 | [7] 1.03 | [2] 1.16 | [8] 1.02 | [9] 1.01 | [10] 1.04 | [11] 1.01 | [12] 1.01 | [13] 1.02 | [14] 1.05 | [15] 1.06 | [16] 1.02 | [17] 1.01 | [18] 1.01 | [19] 1.02 | [20] 1.05 | [21] 1.02 | [22] 1.01 | [23] 1.08 | [24] 1.03 | [25] 1.02 | [26] 1.15 | [27] 0.997

FC(F)(F)c1cc(-c2ccco2)nc2cc(-c3ccco3)nn12
active: [3] 0.869 | [4] 0.908 | [10] 0.881 | [12] 0.729 | [18] 0.899 | [22] 0.798 | [25] 0.844 | [26] 0.594
inactive: S. cerevisiae deletion strains, locus YCL061C, strain MRC1, stronger effect = lower value 0.98 | [1] 0.972 | [5] 0.889 | [6] 0.97 | [7] 0.958 | [2] 0.722 | [8] 0.935 | [9] 0.973 | [11] 0.903 | [13] 0.96 | [14] 0.829 | [15] 0.883 | [16] 0.889 | [17] 1 | [19] 0.949 | [20] 0.859 | [21] 0.997 | [24] 0.851 | [27] 0.988

Cc1cc(C(F)(F)F)n2nc(-c3ccc(C(C)(C)C)cc3)cc2n1
inactive: [3] 0.996 | [4] 1.02 | [1] 0.983 | [5] 0.965 | [6] 0.993 | [7] 1.01 | [2] 0.963 | [8] 1.01 | [10] 1.01 | [11] 0.994 | [12] 0.965 | [13] 1 | [14] 0.899 | [15] 0.964 | [16] 0.958 | [17] 0.999 | [18] 1.05 | S. cerevisiae deletion strains, locus YMR307W, strain GAS1, stronger effect = lower value 0.868 | [19] 1.01 | [20] 0.98 | [21] 0.988 | [22] 0.976 | [23] 0.984 | [24] 1.06 | [25] 0.902 | [26] 1.08 | [27] 0.986
